Consider 7 compounds from PubChem BioAssay (NCATS).

Results filed as inconclusive are left out. Active and inactive are the calls of the source. Unless noted, calls come from the whole dose curve; as a rule, active = well fitted curve in the direction sought with a large enough effect; inconclusive = small, poorly fitted or top-dose-only effect, or another doubt; inactive = no such curve, though single readings can be large; an effect the other way counts as inactive or inconclusive.

Test [1] has as its target Lysosomal acid glucosylceramidase (Homo sapiens) (UniProt P04062). In words: Glucocerebrosidase-p2 (AID 348; in the data active = potency below about 10 µM; note: potency is the fitted concentration of half-maximal effect). The conditions noted are these: purified GBA, blue fluorogenic substrate, 40 min. Summed up: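 Normal human glucocerebrosidase (0.2 nM) with blue fluorogenic substrate (80 uM final) in citrate/phosphate pH 5.9 with 10mM sodium taurocholate, 0.01% tween-20; 40 min RT, NaOH/glycine stop; fluorescence Ex 365/Em 440; AC50 from a titration from 0.6 nM upwards.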

Test [2] in a line: AP1 Signaling Pathway (AID 357; active = well fitted curve in either direction with a large enough effect, not every such curve was filed as active; note: % is set by controls: 0 for no effect and ±100 for the full control effect). The conditions noted are these: ME-180 AP-1-bla reporter, EGF-induced, beta-lactamase ratio, 5 h; at 7.69 µM (top of the series) unless noted. Summed up:
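ME-180 cells with beta-lactamase reporter under AP-1 response element, stimulated with EC50 EGF; compounds tested in titration series, 5 h at 37 °C. CCF4 substrate added 2.5 h at room temperature; 460/530 nm emission ratio gave %activity and AC50.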

Test [3] deals with Cytochrome P450 1A2 (Homo sapiens) (UniProt P05177). The experiment in a line: p450-cyp1a2 (AID 410; calls by dose curve; note: potency is the fitted concentration of half-maximal effect). The settings on record: recombinant CYP1A2, luciferin-ME demethylation, luminescence; series mostly up to 57 µM. Summed up: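 Read-out is luminescence from luciferin produced by CYP1A2 demethylation of Luciferin-ME (100uM, at Km). Detection reagent stopped the 60 min NADPH-dependent reaction; signals were normalized to 57 uM furafylline.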

Test [4] is described as follows: NFAT Signaling Pathway (AID 444; active = well fitted curve in either direction with a large enough effect, not every such curve was filed as active;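 note: carbachol stimulus at about its EC50 of 1 µM final; % is set by controls: 0 for no effect and ±100 for the full control effect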). The conditions noted are these: Jurkat NFAT-bla M1, carbachol, beta-lactamase ratio, 5 h; at 7.69 µM (top of the series) unless noted. Summed up: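 Jurkat cells carrying an NFAT-driven β-lactamase reporter and co-transfected muscarinic M1 receptor were treated with compound plus carbachol (1 uM final, an EC50 level) for 5 h at 37 °C. CCF4 loading followed for 1 h at RT; 460/530 nm ratio gave %activity.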

Test [5] in a line: Stat Signaling Pathway (AID 446; active = well fitted curve in either direction with a large enough effect, not every such curve was filed as active;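 note: ME-180 cervical cancer cells given 40 pM IL-6 alongside compound; SIE-controlled beta-lactamase reporter measured as 460/530 nm FRET emission ratio; % is set by controls: 0 for no effect and ±100 for the full control effect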). The conditions noted are these: ME-180 SIE beta-lactamase reporter, IL-6 stimulated, 5 h; at 7.69 µM (top of the series) unless noted. Summed up: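 Compound effects on IL-6-induced STAT reporter activity were measured in ME-180 cells. After overnight culture, cells were co-treated with 40 pM IL-6 for 5 hrs before beta-lactamase substrate loading at room temperature.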

Test [6] has as its target Glucocorticoid receptor (Homo sapiens) (UniProt P04150). In words: GR-GFP Redistribution (AID 450;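 active = compounds whose dose series gives a full or clear partial fitted curve of increased nuclear translocation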; note: potency is the fitted concentration of half-maximal effect). The conditions noted are these: U2OS GR-GFP nuclear translocation, laser cytometry, 2 h.
Test [7] has the same target. The experiment in a line: GR-EFC Redistribution (AID 451; calls by dose curve; note: potency is the fitted concentration of half-maximal effect). The conditions noted are these: CHO-K1 GR-EFC translocation, beta-gal luminescence, 2 h. A digest of the protocol:
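CHO-K1 cells stably expressing nuclear-localized β-gal enzyme acceptor and GR fused C-terminally to the enzyme donor fragment; ligand-driven nuclear translocation restores β-gal by complementation. Compounds titrated up to 46 uM final, 2 h at 37 °C; luminescence read.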

For test [8], the target named is Mitogen-activated protein kinase 10 (Mus musculus) (UniProt Q61831). The experiment in a line: JNK3 AlphaScreen Assay (AID 530; active = well fitted curve in either direction with a large enough effect, not every such curve was filed as active;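 note: kinase came from lysate of stimulated human HepG2 cells; % is set by controls: 0 for no effect and ±100 for the full control effect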). The settings on record: JNK3 lysate, c-Jun phosphorylation; series mostly up to 57.1 µM. A digest of the protocol: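 Biotinylated GST-cJun(1-79) served as substrate for JNK3 in HepG2 lysates stimulated with IL-1beta and TNF-alpha. ATP was 10 uM final, pH 7.6. Ser73 phosphorylation was quantified by AlphaScreen (680 nm excitation).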

For test [9], the target named is Cytochrome P450 2C19 (Homo sapiens) (UniProt P33261). In words: qHTS Assay for Inhibitors and Substrates of Cytochrome P450 2C19 (AID 899). Note: potency is the fitted concentration of half-maximal effect; nearly all actives have a fitted effect of over 60% in size. The conditions noted are these: recombinant CYP2C19, luciferin-H EGE luminescence; series mostly up to 57.1 µM. A digest of the protocol: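 NADPH-dependent conversion of Luciferin-H EGE (10uM, at KM) by 5nM enzyme in 50mM KPO4, 60 min at 37C following 10 min compound preincubation. Stopped with luciferin detection buffer; luminescence read after 20 min.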

Test [10] can be described thus: qHTS Assay for Lipid Storage Modulators (AID 1519; calls by dose curve). The settings on record: Drosophila S3 cells, BODIPY lipid droplet/cell ratio, laser cytometry, cells loaded with oleic acid; for activity change, negative = inhibition: at 57.5 µM (top of the series). Summed up: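 Cells seeded at 5,000 per well were treated with compounds over a concentration series and loaded with oleic acid (400 uM, as added). Lipid droplet fluorescence (488 nm excitation, 500-530 nm channel) was read by laser-scanning cytometry and normalized to 20 uM Triacsin C.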

In test [11] the target is Dual specificity protein kinase CLK4 (Homo sapiens) (UniProt Q9HAZ1). The experiment in a line: qHTS Assay for Inhibitors of CDC-like Kinase 4 (ADP-FP Assay) (AID 1795).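 Note: recombinant human CLK4 phosphorylating RS repeat peptide at 1 µM ATP; % is set by controls: 0 for no effect and ±100 for the full control effect; nearly all actives have a fitted effect of over 60% in size.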 The conditions noted are these: Transcreener ADP fluorescence polarization; series mostly up to 50 µM. A digest of the protocol:
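Kinase activity was followed as ADP output, converted from fluorescence polarization with a calibration curve. Reactions ran one hour at low ATP (1 uM) with RS peptide substrate.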

The target of test [12] is Ubiquitin carboxyl-terminal hydrolase 1 (Homo sapiens) (UniProt O94782). In words: Inhibitors of USP1/UAF1: Pilot qHTS (AID 504865). Note: nearly all actives have a fitted effect of over 35% in size. Note: potency is the fitted concentration of half-maximal effect. The conditions noted are these: purified USP1/UAF1, Ub-rhodamine cleavage fluorescence; series mostly up to 54.9 µM. Summed up: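 Enzyme-free wells gave the negative control, while test wells held 1nM USP1/UAF1 preincubated with compound for 15 min at room temperature. Ub-Rho at 150nM final started the reaction, and fluorescence at 480/540 nm was recorded kinetically.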

A short description of test [13]: Primary qHTS for small molecule stabilizers of the endoplasmic reticulum resident proteome: Secreted ER Calcium Modulated Protein (SERCaMP) assay (AID 1508630). Note: % is set by controls: 0 for no effect and ±100 for the full control effect. The settings on record: SH-SY5Y GLuc-SERCaMP (Gaussia luciferase released on ER calcium loss) secretion, thapsigargin, luminescence; series mostly up to 38.4 µM. A digest of the protocol: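 The SH-SY5Y reporter protocol was run at 3 concentrations up to 38.3 uM (primary) or 11 concentrations (follow-up): 16 h compound, 100 nM thapsigargin for 4 h, then extracellular luciferase luminescence.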

Test [14] deals with 3',5'-cyclic-AMP phosphodiesterase 4B (Homo sapiens) (UniProt Q07343). In words: qHTS Assay for Inhibitors of PDE-IV (AID 607; active = well fitted activation curve with a large enough effect in the main read-out, with a control signal flat, not every such curve was filed as active; note: % of control where 0% means no effect). The settings on record: HEK293 ACTOne CNG channel cells, membrane potential fluorescence; series mostly up to 22.9 µM. A digest of the protocol:
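ACTOne HEK293 cells carry a modified cAMP-gated CNG channel and express endogenous PDE4; plated 1000 cells/well, compounds up to 22.9 uM final. Membrane-potential dye fluorescence (ex 535/em 590) was read; parental cells received 10 uM forskolin + 100 uM RO 20-1724.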

For test [15], the target named is Cytochrome P450 3A4 (Homo sapiens) (UniProt P08684). The experiment in a line: qHTS Assay for Activators of Cytochrome P450 3A4 (AID 885). Note: nearly all actives have a fitted effect of over 65% in size. The settings on record: recombinant CYP3A4, Luciferin-PPXE luminescence, 60 min; series mostly up to 57.1 µM. Summed up:
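CYP3A4 activity: Luciferin-PPXE O-dealkylation, 25uM substrate, 200mM KPO4, RT throughout. Read-out is luciferase luminescence; higher values reflect activation.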

Test [16] in a line: qHTS Assay for Identification of Small Molecule Agonists for Hypoxia Response Element Signaling Pathway (AID 914; active = well fitted activation curve with a large enough effect in the signal ratio, with a control signal flat, not every such curve was filed as active; the % refers to the signal ratio; note: % of control where 0% means no effect). The conditions noted are these: ME-180 (cervical carcinoma) HRE-bla reporter, beta-lactamase ratio, CoCl2, 17 h; activation: stronger effect = higher value. A digest of the protocol:
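Compounds in a titration series were added to ME-180 reporter cells alongside an EC50 level of CoCl2. After 17 hours, beta-lactamase activity was read as the 460nm/530nm emission ratio of CCF4, giving AC50 values.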

The target of test [17] is Cytochrome P450 3A4 (Homo sapiens) (UniProt P08684). In words: qHTS Assay for Inhibitors and Substrates of Cytochrome P450 3A4 (AID 884). Note: potency is the fitted concentration of half-maximal effect; nearly all actives have a fitted effect of over 50% in size. The settings on record: recombinant CYP3A4, Luciferin-PPXE luminescence; series mostly up to 57.1 µM. A digest of the protocol:
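Luminescent readout of luciferin produced by CYP3A4 (20 nM) dealkylation of Luciferin-PPXE, 25 uM (its KM). NADPH-driven reaction ran 60 min at RT after 10 min compound preincubation; data scaled to 57 uM ketoconazole as 100% inhibition.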

Setting [18] is: measured here: cell count channel max response.
Where [19] appears, read: measured here: lipid channel max response.

Sequence of Cytochrome P450 3A4 (Homo sapiens) (P08684 whole entry, looked up): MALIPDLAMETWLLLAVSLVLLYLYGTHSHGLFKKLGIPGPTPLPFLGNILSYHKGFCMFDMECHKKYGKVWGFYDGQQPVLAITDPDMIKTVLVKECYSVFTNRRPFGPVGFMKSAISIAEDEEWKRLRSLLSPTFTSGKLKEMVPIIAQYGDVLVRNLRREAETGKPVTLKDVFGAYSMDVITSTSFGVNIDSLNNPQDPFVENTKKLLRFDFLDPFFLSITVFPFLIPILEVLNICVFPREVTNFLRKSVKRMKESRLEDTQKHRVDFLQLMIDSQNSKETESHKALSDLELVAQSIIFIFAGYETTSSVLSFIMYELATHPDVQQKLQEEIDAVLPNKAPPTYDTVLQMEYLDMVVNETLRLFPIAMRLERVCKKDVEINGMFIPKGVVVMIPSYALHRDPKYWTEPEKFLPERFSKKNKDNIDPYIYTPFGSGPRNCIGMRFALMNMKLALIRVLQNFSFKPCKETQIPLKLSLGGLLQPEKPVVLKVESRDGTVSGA
Sequence of Ubiquitin carboxyl-terminal hydrolase 1 (Homo sapiens) (O94782 whole entry, looked up): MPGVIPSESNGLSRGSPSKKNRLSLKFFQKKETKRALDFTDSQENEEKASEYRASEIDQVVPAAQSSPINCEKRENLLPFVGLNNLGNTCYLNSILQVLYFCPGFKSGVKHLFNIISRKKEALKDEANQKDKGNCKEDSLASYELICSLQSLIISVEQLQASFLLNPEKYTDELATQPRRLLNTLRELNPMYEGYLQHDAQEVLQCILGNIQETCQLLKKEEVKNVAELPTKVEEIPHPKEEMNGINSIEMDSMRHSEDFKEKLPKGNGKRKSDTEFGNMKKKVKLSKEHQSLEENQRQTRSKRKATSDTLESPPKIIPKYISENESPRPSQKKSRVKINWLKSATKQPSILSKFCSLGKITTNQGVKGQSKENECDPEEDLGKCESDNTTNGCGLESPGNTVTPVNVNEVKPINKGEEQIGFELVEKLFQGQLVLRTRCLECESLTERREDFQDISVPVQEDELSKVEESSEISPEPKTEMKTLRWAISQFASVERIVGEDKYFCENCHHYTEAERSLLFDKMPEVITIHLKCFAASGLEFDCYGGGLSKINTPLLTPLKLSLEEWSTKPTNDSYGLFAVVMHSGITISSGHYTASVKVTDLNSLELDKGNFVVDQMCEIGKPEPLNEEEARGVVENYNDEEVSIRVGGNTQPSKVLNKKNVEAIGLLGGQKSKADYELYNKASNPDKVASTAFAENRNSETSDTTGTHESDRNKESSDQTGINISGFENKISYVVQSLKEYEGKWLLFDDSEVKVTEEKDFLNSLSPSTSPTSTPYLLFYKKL
Sequence of Lysosomal acid glucosylceramidase (Homo sapiens) (P04062 whole entry, looked up): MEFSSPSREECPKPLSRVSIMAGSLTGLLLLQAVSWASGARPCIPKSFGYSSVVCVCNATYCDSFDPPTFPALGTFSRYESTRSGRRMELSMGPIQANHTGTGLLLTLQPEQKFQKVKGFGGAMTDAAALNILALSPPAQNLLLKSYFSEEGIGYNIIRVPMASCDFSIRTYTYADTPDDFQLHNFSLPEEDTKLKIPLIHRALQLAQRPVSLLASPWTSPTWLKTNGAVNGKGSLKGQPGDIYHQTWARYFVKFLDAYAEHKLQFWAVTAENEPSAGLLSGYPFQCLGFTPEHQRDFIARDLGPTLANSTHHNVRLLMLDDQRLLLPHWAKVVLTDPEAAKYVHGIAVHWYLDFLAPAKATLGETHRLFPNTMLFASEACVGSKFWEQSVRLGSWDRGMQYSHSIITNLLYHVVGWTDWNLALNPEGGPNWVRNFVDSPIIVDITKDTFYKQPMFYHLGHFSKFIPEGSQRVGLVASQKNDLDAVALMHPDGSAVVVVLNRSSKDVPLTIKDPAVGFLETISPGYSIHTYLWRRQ
Sequence of 3',5'-cyclic-AMP phosphodiesterase 4B (Homo sapiens) (Q07343 whole entry, looked up): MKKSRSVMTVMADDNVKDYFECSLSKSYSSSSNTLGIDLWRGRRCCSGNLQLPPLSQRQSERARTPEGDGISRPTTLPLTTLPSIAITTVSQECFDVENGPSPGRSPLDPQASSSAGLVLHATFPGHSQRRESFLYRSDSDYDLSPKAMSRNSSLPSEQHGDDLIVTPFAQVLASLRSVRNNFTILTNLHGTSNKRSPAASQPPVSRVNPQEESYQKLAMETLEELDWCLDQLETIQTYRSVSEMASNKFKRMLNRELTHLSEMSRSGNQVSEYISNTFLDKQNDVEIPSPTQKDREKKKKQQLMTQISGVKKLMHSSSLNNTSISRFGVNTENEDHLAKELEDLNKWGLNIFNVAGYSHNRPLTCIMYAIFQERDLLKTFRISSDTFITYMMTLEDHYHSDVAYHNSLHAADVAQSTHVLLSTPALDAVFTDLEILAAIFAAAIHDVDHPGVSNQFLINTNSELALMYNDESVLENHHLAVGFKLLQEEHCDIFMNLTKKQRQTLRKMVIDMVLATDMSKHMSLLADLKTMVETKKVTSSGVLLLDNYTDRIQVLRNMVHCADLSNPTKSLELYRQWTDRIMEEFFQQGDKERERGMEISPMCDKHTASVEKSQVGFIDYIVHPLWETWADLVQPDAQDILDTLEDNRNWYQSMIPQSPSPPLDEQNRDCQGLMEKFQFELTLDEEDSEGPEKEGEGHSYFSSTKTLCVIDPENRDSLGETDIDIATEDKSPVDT
Sequence of Dual specificity protein kinase CLK4 (Homo sapiens) (Q9HAZ1 whole entry, looked up): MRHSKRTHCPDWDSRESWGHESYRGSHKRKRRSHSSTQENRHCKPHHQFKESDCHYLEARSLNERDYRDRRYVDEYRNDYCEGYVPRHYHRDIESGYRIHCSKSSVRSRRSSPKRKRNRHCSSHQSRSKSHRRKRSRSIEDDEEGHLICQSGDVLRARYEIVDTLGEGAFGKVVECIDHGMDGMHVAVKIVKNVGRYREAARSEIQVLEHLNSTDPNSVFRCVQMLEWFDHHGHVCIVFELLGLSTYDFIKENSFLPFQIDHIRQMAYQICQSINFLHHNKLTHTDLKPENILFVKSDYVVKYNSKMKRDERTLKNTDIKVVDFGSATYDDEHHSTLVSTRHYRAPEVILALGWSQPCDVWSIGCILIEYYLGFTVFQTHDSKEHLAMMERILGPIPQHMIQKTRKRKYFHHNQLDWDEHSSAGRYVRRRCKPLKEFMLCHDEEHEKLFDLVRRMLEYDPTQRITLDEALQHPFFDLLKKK
Sequence of Cytochrome P450 1A2 (Homo sapiens) (P05177 whole entry, looked up): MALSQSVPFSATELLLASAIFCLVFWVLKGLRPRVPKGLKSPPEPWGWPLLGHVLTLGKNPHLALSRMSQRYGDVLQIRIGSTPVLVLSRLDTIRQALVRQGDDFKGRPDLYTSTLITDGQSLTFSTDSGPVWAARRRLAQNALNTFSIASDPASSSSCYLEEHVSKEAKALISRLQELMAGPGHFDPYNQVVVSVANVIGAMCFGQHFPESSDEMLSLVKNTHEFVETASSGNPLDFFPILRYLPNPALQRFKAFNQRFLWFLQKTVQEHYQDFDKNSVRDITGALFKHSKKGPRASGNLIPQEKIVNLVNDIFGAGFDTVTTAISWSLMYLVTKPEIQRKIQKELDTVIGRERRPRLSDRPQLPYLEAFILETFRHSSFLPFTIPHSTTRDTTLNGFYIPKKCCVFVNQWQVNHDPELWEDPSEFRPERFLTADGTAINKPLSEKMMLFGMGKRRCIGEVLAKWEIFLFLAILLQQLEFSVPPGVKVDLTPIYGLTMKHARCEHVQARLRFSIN
Sequence of Glucocorticoid receptor (Homo sapiens) (P04150 whole entry, looked up): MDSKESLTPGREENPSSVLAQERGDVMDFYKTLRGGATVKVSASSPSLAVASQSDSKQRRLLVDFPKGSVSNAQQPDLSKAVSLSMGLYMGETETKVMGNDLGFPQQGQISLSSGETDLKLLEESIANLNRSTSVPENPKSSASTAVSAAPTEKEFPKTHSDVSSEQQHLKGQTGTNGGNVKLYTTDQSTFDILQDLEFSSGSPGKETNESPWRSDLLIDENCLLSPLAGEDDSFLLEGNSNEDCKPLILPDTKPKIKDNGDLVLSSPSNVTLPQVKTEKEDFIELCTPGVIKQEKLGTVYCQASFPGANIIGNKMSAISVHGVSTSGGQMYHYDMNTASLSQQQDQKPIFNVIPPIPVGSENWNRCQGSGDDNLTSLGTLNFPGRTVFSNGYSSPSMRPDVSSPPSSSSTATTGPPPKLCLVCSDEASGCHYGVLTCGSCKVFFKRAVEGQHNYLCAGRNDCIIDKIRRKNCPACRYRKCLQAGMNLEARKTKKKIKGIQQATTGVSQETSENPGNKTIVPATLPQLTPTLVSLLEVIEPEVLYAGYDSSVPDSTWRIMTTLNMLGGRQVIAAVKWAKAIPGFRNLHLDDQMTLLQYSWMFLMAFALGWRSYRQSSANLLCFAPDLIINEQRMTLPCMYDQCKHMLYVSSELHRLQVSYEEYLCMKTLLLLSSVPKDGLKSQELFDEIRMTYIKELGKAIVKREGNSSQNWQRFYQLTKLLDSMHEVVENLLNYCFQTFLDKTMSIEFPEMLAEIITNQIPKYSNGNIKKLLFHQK
Sequence of Cytochrome P450 2C19 (Homo sapiens) (P33261 whole entry, looked up): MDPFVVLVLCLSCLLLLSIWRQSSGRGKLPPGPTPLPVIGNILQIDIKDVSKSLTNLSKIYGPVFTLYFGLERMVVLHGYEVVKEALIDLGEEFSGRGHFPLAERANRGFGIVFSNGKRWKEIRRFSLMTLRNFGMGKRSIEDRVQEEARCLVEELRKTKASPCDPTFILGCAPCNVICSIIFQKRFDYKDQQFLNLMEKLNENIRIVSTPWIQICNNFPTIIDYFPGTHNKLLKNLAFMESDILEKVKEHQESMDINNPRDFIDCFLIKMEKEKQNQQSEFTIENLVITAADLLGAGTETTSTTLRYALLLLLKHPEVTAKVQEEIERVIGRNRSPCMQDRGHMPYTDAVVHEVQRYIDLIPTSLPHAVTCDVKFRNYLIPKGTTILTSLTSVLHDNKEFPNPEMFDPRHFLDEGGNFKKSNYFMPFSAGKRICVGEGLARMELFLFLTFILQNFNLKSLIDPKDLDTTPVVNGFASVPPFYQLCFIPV

On to `COc1ccccc1-c1cc(NCc2ccccc2)ncn1`, for which the Potency in [1] was > 11.4 µM (inactive); in test [3], 2.51 µM (active); in test [6], > 46 µM (inactive); in test [7] it was > 46 µM (inactive); in [9], 7.94 µM (active); in [12] it was 22.4 µM (active). Besides, the activity change, negative = inhibition in test [2] was 3.71% (inactive); in test [4] it was -5.25% (inactive); in [10] it was 2.28% (inactive). In test [5], the activity, negative = inhibition was 2.32% (inactive). Further, in [8], the call was inactive. Besides, the results for the max response in test [10] (setting [18]) and in test [10] (setting [19]) were 10.9% and 10.5%, respectively. Also, the Potency result in test [11] and in test [13] was “inactive” in each case.

Turning to `N#Cc1ccccc1-c1nc(NCCN2CCOCC2)c2ccccc2n1`, the Potency was > 11.4 µM (inactive) in test [1], > 46 µM (inactive) in [6] and > 46 µM (inactive) in test [7]. Further, the activity change, negative = inhibition in test [2] was 1.04% (inactive); in test [4], -3.19% (inactive); in test [10], 4.61% (inactive). Further, the activity, negative = inhibition in test [5] is 2.02% (inactive). In addition, the compound was called inactive in [8]. The Potency result in test [14], in test [11], in test [12] and in [13] was “inactive” each time. Besides, the values for the max response in test [10] (setting [18]) and in test [10] (setting [19]) were 14.8% and 18.6%, respectively.

Turning to `CN(C)c1ccc(-c2nc(NCCN3CCOCC3)c3ccccc3n2)cc1`, the activity change, negative = inhibition in test [2] was 1.67% (inactive); in test [4], -21.3% (inactive); in test [10], 3.01% (inactive). The Potency in test [3] was 7.94 µM (active); in test [7] it was > 46 µM (inactive). For the same compound, the compound was called inactive in test [8]. Further, the Potency entry in test [14], in test [15], in test [11], in test [12] and in [13] was “inactive” each time. The max response in [10] (setting [18]) worked out at 9.82%; in test [10] (setting [19]), 10.9%.

Regarding `CN(C)C(=O)c1ccc(-c2ccc3ncnc(N4CCC(C(=O)O)CC4)c3c2)cc1`, the Potency is > 11.4 µM (inactive) in [1], > 46 µM (inactive) in test [6] and > 46 µM (inactive) in test [7]. Further, the activity change, negative = inhibition is 0.539% (inactive) in test [2], 7.54% (inactive) in test [4] and 3.56% (inactive) in [10]. Also, the activity, negative = inhibition in test [5] is -4.54% (inactive). For the same compound, the compound was called inactive in test [8]. Also, the Potency result in test [14], in test [11], in test [12] and in [13] was “inactive” throughout. Moreover, the activation in test [16] was -0.026% (inactive). For the same compound, the max response in test [10] (setting [18]) was determined as 20.3%; in [10] (setting [19]), 23.2%.

For the compound `COCCNc1ccnc(-c2ccccc2C(F)(F)F)n1`, the Potency in test [1] is > 11.4 µM (inactive); in [3] it was 20 µM (active); in test [6], > 46 µM (inactive); in test [7], > 46 µM (inactive). Also, the activity change, negative = inhibition in [4] is 9.65% (inactive); in test [10] it was 3.61% (inactive). The activity, negative = inhibition in test [5] is 8.97% (inactive). Also, in [8], the outcome was inactive. Besides, the Potency entry in test [14], in test [11], in [12] and in test [13] was “inactive” throughout. Moreover, the max response in test [10] (setting [18]) was 25.6%; in test [10] (setting [19]), 29.2%.

Consider `CN1CCN(c2ncnc3ccc(-c4ccc(C(=O)N(C)C)cc4)cc23)CC1`, for which the Potency was > 11.4 µM (inactive) in test [1], > 46 µM (inactive) in test [6] and > 46 µM (inactive) in [7]. The results for the activity change, negative = inhibition in test [2], in test [4] and in test [10] were -10.8% (inactive), 1.97% (inactive) and 2.73% (inactive), respectively. Moreover, in [5], the activity, negative = inhibition is -6.95% (inactive). The outcome in test [8] was inactive. For the same compound, the Potency result in [14], in test [15], in [11], in [12] and in [13] was “inactive” throughout. Further, the max response in [10] (setting [18]) is 23.5%; in test [10] (setting [19]), 25.5%.

Regarding `COc1cccc(-c2cncnc2Nc2ccc(F)cc2)c1`, the Potency in [1] was > 11.4 µM (inactive); in test [6], > 46 µM (inactive); in test [7], > 46 µM (inactive); in [17] it was 0.794 µM (active); in test [9], 0.398 µM (active). Besides, the activity change, negative = inhibition is -13.2% (inactive) in test [2], 13.9% (inactive) in [4] and 9.47% (inactive) in test [10]. Moreover, the compound was classed as inactive in test [8]. The Potency entry in [15], in test [11] and in test [13] was “inactive” throughout. For the same compound, the max response turned out to be 6.55% in test [10] (setting [18]) and 18.7% in test [10] (setting [19]).
